Assays:
Assay in all cases: log2 ratio of Biotin-Ahx-Ub-VS probe labelling (fragment/DMSO); higher = less target engagement (more negative = stronger competition), active = hit call of the paper (q ≤ 0.05, log2 ratio ≤ -1)
Settings in all cases: compound concentration: 200 uM; treatment time: 3 h
USP42 = molecular target: T1, USP42 (UniProt Q9H9J4)
T1 sequence (whole entry): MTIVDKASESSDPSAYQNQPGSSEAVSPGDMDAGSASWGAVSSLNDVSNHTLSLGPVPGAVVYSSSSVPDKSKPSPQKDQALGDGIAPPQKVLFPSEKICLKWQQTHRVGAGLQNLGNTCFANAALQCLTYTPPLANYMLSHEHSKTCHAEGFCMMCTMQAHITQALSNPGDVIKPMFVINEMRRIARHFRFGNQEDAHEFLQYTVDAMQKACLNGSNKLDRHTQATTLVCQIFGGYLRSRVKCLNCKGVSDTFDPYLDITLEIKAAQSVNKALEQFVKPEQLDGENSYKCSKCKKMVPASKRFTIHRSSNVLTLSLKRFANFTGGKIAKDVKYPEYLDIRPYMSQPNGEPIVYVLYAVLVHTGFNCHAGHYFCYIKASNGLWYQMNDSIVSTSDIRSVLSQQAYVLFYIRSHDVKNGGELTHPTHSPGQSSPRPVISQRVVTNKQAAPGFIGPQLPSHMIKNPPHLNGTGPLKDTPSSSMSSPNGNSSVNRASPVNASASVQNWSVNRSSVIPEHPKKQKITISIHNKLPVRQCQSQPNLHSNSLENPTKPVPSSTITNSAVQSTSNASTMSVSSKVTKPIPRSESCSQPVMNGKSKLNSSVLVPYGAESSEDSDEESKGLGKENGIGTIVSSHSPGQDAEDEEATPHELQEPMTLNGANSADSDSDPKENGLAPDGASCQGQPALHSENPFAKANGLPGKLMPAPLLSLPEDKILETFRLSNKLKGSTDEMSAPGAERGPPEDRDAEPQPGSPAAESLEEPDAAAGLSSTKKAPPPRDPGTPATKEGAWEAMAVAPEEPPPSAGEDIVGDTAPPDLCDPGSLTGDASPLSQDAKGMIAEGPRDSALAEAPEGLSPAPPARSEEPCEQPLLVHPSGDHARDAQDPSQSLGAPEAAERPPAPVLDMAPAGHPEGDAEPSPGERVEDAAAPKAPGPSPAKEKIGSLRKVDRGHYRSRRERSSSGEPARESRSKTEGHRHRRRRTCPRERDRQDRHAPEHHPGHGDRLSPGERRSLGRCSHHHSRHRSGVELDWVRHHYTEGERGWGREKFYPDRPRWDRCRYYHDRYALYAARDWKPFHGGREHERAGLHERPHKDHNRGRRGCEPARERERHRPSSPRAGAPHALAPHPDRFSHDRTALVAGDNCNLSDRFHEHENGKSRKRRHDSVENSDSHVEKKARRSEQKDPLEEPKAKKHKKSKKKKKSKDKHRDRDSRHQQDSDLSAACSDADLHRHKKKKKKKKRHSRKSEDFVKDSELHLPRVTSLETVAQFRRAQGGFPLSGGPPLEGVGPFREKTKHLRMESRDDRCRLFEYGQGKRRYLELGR
Outline: (§1)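 In triplicate, 495 µg of HEK293T lysate per sample was incubated with fragment at 200 µM or vehicle for 3 h. Biotin-Ahx-Ub-VS was then added to 0.5 µM final for 1 h, and labelled DUBs were captured with NeutrAvidin, digested with LysC and trypsin, and measured by diaPASEF LC-MS/MS. Data are average log2 fragment/vehicle ratios by unpaired t-test from global-median-normalised Spectronaut label-free quantities, restricted to proteins with ≥2 unique peptides.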

USP46 = USP46 (UniProt P62068)
Sequence of USP46 (P62068 whole entry): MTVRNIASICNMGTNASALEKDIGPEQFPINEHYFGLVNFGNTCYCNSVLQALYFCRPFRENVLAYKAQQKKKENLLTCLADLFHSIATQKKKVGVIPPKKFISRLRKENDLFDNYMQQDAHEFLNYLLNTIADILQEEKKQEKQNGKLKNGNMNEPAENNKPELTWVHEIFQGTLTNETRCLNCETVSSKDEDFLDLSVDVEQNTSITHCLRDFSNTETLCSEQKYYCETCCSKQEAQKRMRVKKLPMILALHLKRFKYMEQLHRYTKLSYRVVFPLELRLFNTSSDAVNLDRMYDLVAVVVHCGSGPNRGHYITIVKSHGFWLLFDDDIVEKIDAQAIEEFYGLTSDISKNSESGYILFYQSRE
Outline: as §1

USP47 = molecular target: T2, USP47 (UniProt Q96K76)
T2 sequence (whole entry): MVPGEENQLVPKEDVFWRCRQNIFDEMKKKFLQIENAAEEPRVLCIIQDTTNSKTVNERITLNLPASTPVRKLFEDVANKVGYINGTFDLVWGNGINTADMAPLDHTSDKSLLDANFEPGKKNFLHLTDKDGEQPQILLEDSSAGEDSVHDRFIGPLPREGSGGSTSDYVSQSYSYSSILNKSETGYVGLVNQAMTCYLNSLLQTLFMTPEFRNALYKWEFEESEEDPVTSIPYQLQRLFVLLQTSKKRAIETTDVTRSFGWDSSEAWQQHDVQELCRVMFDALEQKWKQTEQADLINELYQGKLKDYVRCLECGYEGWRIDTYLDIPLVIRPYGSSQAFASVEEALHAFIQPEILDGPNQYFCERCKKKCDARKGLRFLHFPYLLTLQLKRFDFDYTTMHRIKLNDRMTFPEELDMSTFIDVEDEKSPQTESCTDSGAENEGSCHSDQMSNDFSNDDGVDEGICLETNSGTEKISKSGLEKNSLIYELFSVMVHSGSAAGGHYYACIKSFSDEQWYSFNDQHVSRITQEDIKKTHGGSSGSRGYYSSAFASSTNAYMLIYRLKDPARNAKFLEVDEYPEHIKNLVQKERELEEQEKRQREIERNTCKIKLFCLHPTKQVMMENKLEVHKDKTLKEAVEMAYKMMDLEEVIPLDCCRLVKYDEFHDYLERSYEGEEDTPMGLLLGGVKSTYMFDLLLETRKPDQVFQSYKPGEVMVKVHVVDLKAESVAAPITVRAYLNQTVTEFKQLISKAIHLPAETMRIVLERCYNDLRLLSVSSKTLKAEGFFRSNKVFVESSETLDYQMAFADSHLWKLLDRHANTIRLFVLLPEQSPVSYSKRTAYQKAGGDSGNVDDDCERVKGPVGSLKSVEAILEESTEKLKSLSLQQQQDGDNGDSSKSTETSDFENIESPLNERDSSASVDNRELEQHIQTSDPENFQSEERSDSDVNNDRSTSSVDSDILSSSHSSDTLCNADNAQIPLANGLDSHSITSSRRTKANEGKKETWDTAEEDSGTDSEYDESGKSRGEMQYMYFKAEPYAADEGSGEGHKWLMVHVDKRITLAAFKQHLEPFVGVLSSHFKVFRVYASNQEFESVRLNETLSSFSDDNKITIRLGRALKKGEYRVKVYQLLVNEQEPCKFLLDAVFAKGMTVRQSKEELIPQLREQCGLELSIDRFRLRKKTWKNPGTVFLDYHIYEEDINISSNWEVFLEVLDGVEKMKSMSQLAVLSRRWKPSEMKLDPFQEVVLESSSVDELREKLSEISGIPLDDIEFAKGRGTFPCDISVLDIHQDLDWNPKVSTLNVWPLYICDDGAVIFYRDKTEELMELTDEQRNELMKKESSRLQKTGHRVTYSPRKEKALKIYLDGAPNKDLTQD
Outline: as §1

USP48 = molecular target: T3, USP48 (UniProt Q86UV5)
T3 sequence (whole entry): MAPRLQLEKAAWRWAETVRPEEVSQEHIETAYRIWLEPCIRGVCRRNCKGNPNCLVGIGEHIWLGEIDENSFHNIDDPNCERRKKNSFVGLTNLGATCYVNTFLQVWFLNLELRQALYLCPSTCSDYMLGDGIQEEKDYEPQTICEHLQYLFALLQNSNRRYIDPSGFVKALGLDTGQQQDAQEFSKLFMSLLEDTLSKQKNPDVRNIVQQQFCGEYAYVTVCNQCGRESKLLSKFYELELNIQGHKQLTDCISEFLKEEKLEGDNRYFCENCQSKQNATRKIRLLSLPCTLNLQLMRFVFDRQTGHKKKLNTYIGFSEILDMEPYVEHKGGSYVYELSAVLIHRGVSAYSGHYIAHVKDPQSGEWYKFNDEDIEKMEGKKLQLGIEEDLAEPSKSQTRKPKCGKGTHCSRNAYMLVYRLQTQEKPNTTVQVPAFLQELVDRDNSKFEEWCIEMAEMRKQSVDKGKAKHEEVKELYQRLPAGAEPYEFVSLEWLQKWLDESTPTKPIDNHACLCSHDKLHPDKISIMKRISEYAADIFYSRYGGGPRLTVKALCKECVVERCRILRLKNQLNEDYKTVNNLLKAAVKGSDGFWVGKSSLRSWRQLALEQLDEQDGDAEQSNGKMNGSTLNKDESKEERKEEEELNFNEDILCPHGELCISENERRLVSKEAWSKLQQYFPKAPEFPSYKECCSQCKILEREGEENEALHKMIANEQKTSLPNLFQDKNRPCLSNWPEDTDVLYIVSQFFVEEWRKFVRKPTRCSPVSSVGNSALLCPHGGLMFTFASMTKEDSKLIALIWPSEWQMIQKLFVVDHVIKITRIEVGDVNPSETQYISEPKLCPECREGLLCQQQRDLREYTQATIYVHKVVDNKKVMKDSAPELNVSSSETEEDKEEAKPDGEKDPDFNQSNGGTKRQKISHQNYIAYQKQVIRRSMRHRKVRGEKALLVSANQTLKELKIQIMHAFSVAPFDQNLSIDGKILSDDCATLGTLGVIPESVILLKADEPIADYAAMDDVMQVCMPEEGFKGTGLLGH
Outline: as §1

USP5 = molecular target: T4, USP5 (UniProt P45974)
T4 sequence (whole entry): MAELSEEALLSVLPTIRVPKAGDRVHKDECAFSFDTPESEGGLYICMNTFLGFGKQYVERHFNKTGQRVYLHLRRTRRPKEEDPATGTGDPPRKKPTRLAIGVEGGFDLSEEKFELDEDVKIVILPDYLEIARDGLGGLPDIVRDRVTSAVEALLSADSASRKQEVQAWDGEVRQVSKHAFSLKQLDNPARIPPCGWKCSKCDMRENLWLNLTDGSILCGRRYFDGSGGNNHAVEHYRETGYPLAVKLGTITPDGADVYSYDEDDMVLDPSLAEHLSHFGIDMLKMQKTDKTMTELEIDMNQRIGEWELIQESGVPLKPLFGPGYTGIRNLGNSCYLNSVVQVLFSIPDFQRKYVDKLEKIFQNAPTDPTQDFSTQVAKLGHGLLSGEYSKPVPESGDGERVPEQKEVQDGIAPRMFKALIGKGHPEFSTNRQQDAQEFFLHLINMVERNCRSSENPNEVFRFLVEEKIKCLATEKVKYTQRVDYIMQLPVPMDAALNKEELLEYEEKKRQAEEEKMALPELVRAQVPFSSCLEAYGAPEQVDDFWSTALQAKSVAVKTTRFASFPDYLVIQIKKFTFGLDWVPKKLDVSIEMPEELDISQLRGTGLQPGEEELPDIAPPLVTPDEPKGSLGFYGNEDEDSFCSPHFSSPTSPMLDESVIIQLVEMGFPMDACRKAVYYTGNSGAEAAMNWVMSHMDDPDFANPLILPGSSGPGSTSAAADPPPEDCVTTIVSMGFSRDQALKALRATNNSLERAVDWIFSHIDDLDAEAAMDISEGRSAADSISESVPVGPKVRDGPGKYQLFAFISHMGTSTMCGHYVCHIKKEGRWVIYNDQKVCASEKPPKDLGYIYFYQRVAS
Outline: as §1

USP54 = USP54 (UniProt Q70EL1)
Sequence of USP54 (Q70EL1 whole entry): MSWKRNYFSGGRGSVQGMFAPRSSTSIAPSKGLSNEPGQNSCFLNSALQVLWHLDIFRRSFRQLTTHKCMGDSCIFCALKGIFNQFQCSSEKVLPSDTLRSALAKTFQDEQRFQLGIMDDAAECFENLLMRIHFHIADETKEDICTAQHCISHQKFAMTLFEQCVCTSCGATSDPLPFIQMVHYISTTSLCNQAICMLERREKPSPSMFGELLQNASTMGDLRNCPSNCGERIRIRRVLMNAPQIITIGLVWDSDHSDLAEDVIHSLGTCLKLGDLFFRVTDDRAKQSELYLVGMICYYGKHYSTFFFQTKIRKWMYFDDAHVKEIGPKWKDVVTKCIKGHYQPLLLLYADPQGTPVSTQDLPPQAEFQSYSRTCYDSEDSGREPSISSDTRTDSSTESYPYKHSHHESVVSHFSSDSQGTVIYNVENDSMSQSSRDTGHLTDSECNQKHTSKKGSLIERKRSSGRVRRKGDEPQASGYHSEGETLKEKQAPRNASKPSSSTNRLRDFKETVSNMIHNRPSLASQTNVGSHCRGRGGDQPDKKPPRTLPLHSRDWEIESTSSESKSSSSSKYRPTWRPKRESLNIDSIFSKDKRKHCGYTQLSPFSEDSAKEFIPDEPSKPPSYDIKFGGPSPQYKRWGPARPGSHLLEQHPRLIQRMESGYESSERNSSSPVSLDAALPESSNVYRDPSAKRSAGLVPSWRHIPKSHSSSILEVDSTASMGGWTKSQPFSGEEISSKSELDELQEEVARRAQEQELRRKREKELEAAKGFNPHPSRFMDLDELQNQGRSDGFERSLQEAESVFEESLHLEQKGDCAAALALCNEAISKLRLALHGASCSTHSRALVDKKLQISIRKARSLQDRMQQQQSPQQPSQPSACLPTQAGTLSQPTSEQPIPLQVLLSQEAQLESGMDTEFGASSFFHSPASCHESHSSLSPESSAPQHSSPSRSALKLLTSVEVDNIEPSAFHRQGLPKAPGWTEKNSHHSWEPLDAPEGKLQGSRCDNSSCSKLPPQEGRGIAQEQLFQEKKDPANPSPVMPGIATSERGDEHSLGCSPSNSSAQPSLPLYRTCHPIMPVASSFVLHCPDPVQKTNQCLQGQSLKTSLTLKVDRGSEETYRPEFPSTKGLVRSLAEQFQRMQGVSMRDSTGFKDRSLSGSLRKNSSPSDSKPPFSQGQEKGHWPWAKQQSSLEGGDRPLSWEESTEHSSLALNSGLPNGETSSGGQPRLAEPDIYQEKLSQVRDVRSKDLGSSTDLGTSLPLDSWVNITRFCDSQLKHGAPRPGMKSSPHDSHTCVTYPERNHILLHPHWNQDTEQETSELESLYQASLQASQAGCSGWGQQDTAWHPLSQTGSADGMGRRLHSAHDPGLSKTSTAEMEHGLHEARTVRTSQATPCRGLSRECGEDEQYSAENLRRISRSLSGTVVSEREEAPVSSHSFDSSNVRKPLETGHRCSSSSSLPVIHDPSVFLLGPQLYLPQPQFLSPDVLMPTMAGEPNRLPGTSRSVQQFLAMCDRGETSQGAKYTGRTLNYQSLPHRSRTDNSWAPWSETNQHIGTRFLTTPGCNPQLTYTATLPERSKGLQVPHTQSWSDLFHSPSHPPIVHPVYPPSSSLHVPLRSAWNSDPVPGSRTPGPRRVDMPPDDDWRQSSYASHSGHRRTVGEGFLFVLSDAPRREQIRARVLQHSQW
Outline: as §1

USP7 = USP7 (UniProt Q93009)
Sequence of USP7 (Q93009 whole entry, looked up): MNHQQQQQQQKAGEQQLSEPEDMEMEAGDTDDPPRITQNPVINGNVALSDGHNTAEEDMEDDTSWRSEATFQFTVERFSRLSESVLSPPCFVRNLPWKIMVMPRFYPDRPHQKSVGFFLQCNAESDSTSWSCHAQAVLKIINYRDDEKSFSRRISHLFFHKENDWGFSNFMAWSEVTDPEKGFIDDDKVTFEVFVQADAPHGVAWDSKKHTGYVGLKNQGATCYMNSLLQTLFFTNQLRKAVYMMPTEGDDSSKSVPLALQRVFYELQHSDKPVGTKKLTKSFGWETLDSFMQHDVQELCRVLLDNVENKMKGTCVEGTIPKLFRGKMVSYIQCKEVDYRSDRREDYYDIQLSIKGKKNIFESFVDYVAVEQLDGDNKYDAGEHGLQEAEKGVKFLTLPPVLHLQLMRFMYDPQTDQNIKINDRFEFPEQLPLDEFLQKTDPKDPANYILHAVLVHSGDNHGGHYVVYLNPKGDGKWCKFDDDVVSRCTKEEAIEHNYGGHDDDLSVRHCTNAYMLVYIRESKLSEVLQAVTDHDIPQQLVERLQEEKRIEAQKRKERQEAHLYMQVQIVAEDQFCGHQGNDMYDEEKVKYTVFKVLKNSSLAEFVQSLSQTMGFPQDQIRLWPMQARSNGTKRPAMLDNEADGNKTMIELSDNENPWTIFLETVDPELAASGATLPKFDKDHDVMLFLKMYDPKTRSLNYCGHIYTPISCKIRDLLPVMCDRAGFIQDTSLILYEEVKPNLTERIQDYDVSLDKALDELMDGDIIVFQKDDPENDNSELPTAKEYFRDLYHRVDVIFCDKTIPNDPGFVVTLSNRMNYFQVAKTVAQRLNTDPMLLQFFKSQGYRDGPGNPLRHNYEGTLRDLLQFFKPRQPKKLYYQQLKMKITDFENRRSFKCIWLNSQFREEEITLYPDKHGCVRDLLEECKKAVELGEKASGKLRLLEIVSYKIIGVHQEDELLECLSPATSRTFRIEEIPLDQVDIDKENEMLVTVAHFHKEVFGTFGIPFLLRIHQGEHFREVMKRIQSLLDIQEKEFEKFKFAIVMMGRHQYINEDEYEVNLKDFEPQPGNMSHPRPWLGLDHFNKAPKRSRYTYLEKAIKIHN
Outline: as §1

USP8 = molecular target: T5, USP8 (UniProt P40818)
T5 sequence (whole entry): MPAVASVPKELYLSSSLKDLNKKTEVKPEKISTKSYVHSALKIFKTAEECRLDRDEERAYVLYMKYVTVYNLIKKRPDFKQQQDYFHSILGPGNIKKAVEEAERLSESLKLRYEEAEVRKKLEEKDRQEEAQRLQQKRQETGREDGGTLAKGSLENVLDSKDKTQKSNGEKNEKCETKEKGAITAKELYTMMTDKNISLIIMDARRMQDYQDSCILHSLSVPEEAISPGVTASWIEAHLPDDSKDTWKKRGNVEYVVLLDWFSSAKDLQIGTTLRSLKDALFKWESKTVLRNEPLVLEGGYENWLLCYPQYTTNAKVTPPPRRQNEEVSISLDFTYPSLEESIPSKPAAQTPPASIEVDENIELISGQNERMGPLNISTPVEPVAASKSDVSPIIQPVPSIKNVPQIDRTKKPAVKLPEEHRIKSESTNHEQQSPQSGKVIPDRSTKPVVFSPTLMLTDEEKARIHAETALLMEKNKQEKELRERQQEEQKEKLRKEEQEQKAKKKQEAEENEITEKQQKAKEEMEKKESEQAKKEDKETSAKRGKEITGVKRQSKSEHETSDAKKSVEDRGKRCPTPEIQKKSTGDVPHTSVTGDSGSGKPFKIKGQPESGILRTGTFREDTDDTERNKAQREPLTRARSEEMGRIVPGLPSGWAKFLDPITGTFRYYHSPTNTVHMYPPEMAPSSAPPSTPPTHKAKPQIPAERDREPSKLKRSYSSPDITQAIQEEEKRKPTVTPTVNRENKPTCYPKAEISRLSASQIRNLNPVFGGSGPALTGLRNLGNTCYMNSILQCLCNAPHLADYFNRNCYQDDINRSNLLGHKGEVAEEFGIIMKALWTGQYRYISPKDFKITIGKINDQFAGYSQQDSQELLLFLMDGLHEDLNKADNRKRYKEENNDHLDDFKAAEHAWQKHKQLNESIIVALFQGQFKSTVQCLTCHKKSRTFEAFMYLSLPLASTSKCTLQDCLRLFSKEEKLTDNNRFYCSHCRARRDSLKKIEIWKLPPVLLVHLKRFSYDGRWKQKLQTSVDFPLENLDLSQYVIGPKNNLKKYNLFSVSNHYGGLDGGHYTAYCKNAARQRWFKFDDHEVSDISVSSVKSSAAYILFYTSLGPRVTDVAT
Outline: as §1

Measured: log2 ratio of Biotin-Ahx-Ub-VS probe labelling

Cc1ccccc1C1(CNC(=O)CCl)CCOCC1
inactive: USP42 -0.0942 | USP46 0.0453 | USP47 -0.619 | USP48 -0.295 | USP5 0.17 | USP54 0.35 | USP7 -0.102 | USP8 -0.0708
